# Assay results: PubChem BioAssay AID1240 (Sanford-Burnham Center for Chemical Genomics, 2008)
# Out of some 50,000 compounds screened, about 800 (1.6%) showed an effect of 50% or more. The sample holds strong results, similar compounds and a random draw of the others, so the mix is not that of the screen.
# Target: Bcl-2-like protein 10 (Homo sapiens) (UniProt Q9HD36)
# Assay: Phenotype converters, Bcl-B/TR3 peptide binding displacement, primary biochemical FP (AID 1240);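 note: 0% = Bcl-B with tracer peptide and DMSO and 100% = tracer peptide lacking Bcl-B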
# Conditions: GST-Bcl-B / FITC-TR3 peptide fluorescence polarization; stronger effect = higher value; compound at 3.75 mg/L
# Sequence of Bcl-2-like protein 10 (Homo sapiens) (Q9HD36 whole entry, looked up): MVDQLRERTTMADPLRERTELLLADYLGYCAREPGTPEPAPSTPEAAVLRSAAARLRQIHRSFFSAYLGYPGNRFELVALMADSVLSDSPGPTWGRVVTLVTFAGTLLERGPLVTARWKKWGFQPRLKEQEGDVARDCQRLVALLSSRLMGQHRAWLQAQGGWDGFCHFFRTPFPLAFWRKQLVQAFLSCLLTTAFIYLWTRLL
row,Structure (SMILES),displacement [%]
1,Cc1ccc(C(=O)/C=C2\C(=O)Nc3ccccc32)cc1,6.7
2,O=C(c1ccc(N2CCN(C(=O)c3ccccc3F)CC2)cc1)c1cccc(F)c1,-53.4
3,O=C1C(=O)N(c2nncs2)C(c2ccc(Cl)cc2)/C1=C(\O)c1ccc(F)cc1 (stereo not given),20.8
4,COc1cc(CN=Cc2c(O)n(-c3cc(OC)ccc3OC)c(=O)[nH]c2=O)cc(OC)c1,1.6
5,Cc1ccc(NS(=O)(=O)c2cccc([N+](=O)[O-])c2)cc1Cl,-0.2
6,Cc1cc(/C=C2\C(=O)NC(=O)N(c3ccc4c(c3)OCO4)C2=O)c(C)n1-c1ccccc1,16.1
7,O=C(COC(=O)CN1C(=O)c2ccccc2C1=O)Nc1cccc2ccccc12,-8.1
8,CCOc1cc(/C=C2\C=C(c3ccc(OC)cc3)OC2=O)ccc1OC(C)=O,92.4
9,CCOC(=O)C1=C(C)NC(=O)CC1c1cc2c(cc1Br)OCO2 (stereo not given),-6.4
10,CC(O)c1cccc(NC(=O)c2nn3c(c2Cl)NC(c2ccco2)CC3C(F)(F)F)c1 (stereo not given),-0.1
11,COc1cc(C(=O)Nc2nnc(CC(=O)NCc3ccccc3)s2)cc(OC)c1OC,-14
12,O=C(Nc1cccc2nsnc12)c1ccco1,4
13,Cc1cc(C)c2oc(-c3cccc(NC(=O)COc4ccccc4[N+](=O)[O-])c3)nc2c1,-24.2
14,CCOc1ccc(/C=C2/NC(=S)NC2=O)cc1,10.8
15,c1ccc(Oc2cccc(CSc3nnnn3-c3ccccc3)c2)cc1,1
16,CCOc1ccc(/C=C2/SC(=S)NC2=O)c(OCC)c1,114
17,COc1ccc(N2C(=O)/C(=C/c3ccc(-c4ccccc4[N+](=O)[O-])o3)C(=O)NC2=S)cc1,15.9
18,CCOc1ccc(/C=C2\SC(=S)N(CCC(=O)N3CCOCC3)C2=O)cc1,100
19,O=C1C(Cl)=C(Nc2ccccc2)C(=O)N1c1ccc(Br)cc1,6.4
20,Oc1cc(OCc2ccccc2Cl)ccc1-c1[nH]ncc1-c1ccccc1,77.4
21,CN(C)c1ccc(/C=C(/C#N)C(=O)Nc2cccc(Br)c2)cc1,53.8
22,COc1ccc(/C=N/NC(=O)c2ccoc2C)c(OC)c1OC,-4.5
23,O=C(CSc1ccccn1)Nc1ccc(F)cc1,-11.4
24,Cc1ccc(-c2[nH]n3c(=O)c4c(nc3c2C)CCCC4)cc1,-2.2
25,O=C1NC(=S)N/C1=C/c1ccc(N2CCOCC2)cc1,94.5

row,Structure (SMILES),displacement [%]
1,COc1ccc2c(c1)C1C=CCC1C(C(=O)O)N2 (stereo not given),150
2,Cn1c(-c2cc3ccc(O)c(CN4CCOCC4)c3oc2=O)nc2ccccc21,19.1
3,COc1ccc(/C=C2/N=C(c3ccc(C)cc3)OC2=O)cc1Br,127
4,Cc1ccc(N2C(=O)NC(=O)/C(=C/c3cccc(Cl)c3)C2=O)cc1,-8.8
5,CC1=NN(c2cccc(Cl)c2)C(=O)/C1=C/C=C/c1cccc([N+](=O)[O-])c1,13.6
6,COc1ccc(C2=C/C(=C/c3ccc(Cl)cc3)C(=O)O2)cc1,-4.1
7,COc1ccc(C2=NC(=Cc3cccc4ccccc34)C(=O)O2)cc1,108
8,CN1C(=O)/C(=C/c2ccc(O)c(O)c2)SC1=S,14
9,O=C(Nc1ccccc1[N+](=O)[O-])c1c(-c2cnc3ccccc3c2C(=O)Nc2ccccc2[N+](=O)[O-])cnc2ccccc12,-1.5
10,COc1cc2c(C)nc3c(c(C)nn3C)c2cc1OC,-1.5
11,CC(C(=O)O)N1C(=O)/C(=C/c2ccc3c(c2)OCO3)SC1=S (stereo not given),9.1
12,COc1ccc2c(c1)C1C=CCC1C(c1cccc([N+](=O)[O-])c1)N2 (stereo not given),-2.3
13,Cc1ccc2c(c1)NC(c1ccc(F)cc1)C1=C(CC(C)(C)CC1=O)N2 (stereo not given),17.8
14,CC(=O)c1ccc2c3c(onc13)-c1ccccc1C2=O,2.4
15,CC(C)CCn1c(=O)[nH]c2ccccc21,10.2
16,C=C(C)COc1ccccc1/C=C1\N=C(c2cccs2)OC1=O,0.7
17,c1ccc(C2=C(c3ccccc3)N3CCN=C3S2)cc1,6.4
18,COc1ccc(C(=O)N2CCN(Cc3ccc4c(c3)OCO4)CC2)cc1OC,10.6
19,CCOC(=O)C1=C(C)NC(=O)/C1=C\c1cccs1,108
20,N#CC(C#N)=Cc1ccc(-c2ccc(S(N)(=O)=O)cc2)o1,-0.4
21,CCOc1ccc(NC(=O)CC2S/C(=N\N=C\c3ccc(O)c(OC)c3)NC2=O)cc1 (stereo not given),9.6
22,Cc1cc(/C=C2/SC(=S)NC2=O)c(C)n1-c1ccc(F)cc1,-6.4
23,CC(NC(=O)COc1ccc(C=C2C(=O)NC(=O)NC2=O)cc1)c1ccccc1 (stereo not given),7.3
24,Cc1c(NC(=O)/C=C/c2cccc([N+](=O)[O-])c2)cccc1-c1nc2ncccc2o1,74.8
25,Cn1c(/C=C/c2cn(C)c3ccccc23)nc2ccccc2c1=O,40.9

row,Structure (SMILES),displacement [%]
1,COc1cc(C=C2C(=O)N(C)C(=O)N(C)C2=O)ccc1OC(C)c1ccccc1 (stereo not given),120
2,O=C(c1cccc(F)c1)N1CCN(c2ccc(F)cc2)CC1,-11.6
3,O=c1c2c3c(sc2[nH]c(=S)n1-c1ccccc1)-c1ccccc1CC3,102
4,O=C(N/N=C/c1ccco1)c1ccc(C(=O)N/N=C/c2ccco2)cc1,27.6
5,CCOC(=O)C1=C(C)NC(=O)NC1c1cc(OC)c(OC)c(OC)c1 (stereo not given),9.3
6,CC(=O)SCCC(=O)N1CCn2c3c(c4cc(C)ccc42)CCCC31 (stereo not given),14.3
7,O=c1[nH]c(=O)n(-c2ccc(Br)cc2)c(O)c1C=C1C=CC=N1,123
8,COC(=O)c1c(C)oc2ccc(OC(=O)c3ccc(OC)c(OC)c3)cc12,10.8
9,CCN(CC)c1ccc(NC(=O)c2ccc(Br)cc2)cc1,9.2
10,COc1ccccc1N1CCN(C(=O)COc2ccc(Cl)cc2C)CC1,-4.5
11,COc1cc(/C=C(\C#N)c2nc3ccc(C)cc3[nH]2)cc(OC)c1OC(C)=O,-4.6
12,N/C(=N\OC(=O)c1cccc(F)c1)c1ccccc1,-7.1
13,N#C/C(=C\c1ccc(-c2ccc3c(c2)COC3=O)o1)c1nc2ccccc2[nH]1,58.6
14,CCOc1cc(/C=N/n2cnnc2)ccc1OCCOc1ccc(Br)cc1,19.3
15,O=C1c2cccc([N+](=O)[O-])c2C(=O)N1c1ccncc1,-2.3
16,O=C(NCCCc1ccccc1)c1ccccc1,-1.3
17,COC(=O)CN1C(=O)/C(=C/c2cc(OC)ccc2OC)SC1=S,-14.6
18,O=C(CCN1C(=O)/C(=C\c2cccs2)SC1=S)Nc1ccccc1C(=O)O,19.8
19,CCOc1ccc(N2C(=O)S/C(=C\c3ccc(C)o3)C2=O)cc1,108
20,Cc1cccc(NC(=O)CCCN2C(=O)c3cccc4cccc(c34)C2=O)n1,0.6
21,COc1ccccc1N1C(=O)C2C(C1=O)C1C=CC2C12CC2 (stereo not given),15.1
22,O=C(CN1C(=O)c2ccccc2C1=O)Nc1nc(-c2ccccc2)cs1,-6.7
23,COc1cc(/C=C2/SC(NC(C)=O)=NC2=O)cc(OC)c1OC,31.2
24,O=C1c2ccccc2C(=O)c2c(NC(=O)C3CC4CCC3C4)cccc21 (stereo not given),-7.7
25,Cc1cc(C)cc(-n2c(O)c(/C=C3\C=Nc4ccccc43)c(=O)[nH]c2=O)c1,71.2
